CHX counter: affects cycloheximide protein synthesis inhibition readout, counter-screen; cell reporter, cycloheximide protein synthesis inhibition counterscreen; AID 2314; max response, %; 12% of 300,000 active; in the data active means max response mostly above about 13%, no sharp cut-off; inactive means mostly below about 14%; further: read at 38.3 µM for the half of the compounds with a filed dose; 0% is about no effect
LmPK inh: inhibitors of Leishmania mexicana pyruvate kinase; purified LmPK, Kinase-Glo ATP luminescence, 1 h; Potency, µM (series often up to 57.5 µM), for the others: top-dose activity change, negative = inhibition, actives largely listed as inhibitors; 0.37% of 290,000 active; further: potency means the concentration at half of the fitted maximal effect; on the % scale 0 is the no-effect control and ±100 the full control effect
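ATP generated from ADP (0.1 mM) and PEP (0.5 mM) by 0.1 nM LmPK over 1 h at room temperature (pH 7.2 imidazole buffer) was detected by coupled luciferase luminescence. Values were normalized to uninhibited and no-enzyme wells.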
FBPA Giardia inh: blocks Giardia fructose-bisphosphate aldolase activity; Potency, µM (series often up to 59.6 µM), without a hit: at the highest dose activity, negative = inhibition, hits mostly inhibitors; purified Giardia FBPA; 0.71% of 290,000 active; A8B2U2; further: potency means the concentration at half of the fitted maximal effect; on the % scale 0 is the no-effect control and ±100 the full control effect; nearly all actives have a fitted effect of over 55% in size
Target sequence (A8B2U2 whole entry, looked up): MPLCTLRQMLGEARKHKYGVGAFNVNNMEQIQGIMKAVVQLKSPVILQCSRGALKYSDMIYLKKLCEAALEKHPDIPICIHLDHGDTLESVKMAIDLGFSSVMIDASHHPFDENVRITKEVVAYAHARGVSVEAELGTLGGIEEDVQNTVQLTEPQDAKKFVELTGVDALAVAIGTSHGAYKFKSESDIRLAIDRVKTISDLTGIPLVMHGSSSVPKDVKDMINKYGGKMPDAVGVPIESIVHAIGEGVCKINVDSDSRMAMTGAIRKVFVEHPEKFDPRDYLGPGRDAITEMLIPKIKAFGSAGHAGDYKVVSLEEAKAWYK
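Giardia FBPA (40 nM reagent) was preincubated 10 min at RT with compound (up to 57.5 uM final), then substrate plus GAPDH/TPI/NAD/arsenate coupling system with diaphorase/resazurin was added; resorufin fluorescence (525/598 nm) was read after 20 min.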
Shiga toxin inh: Shiga toxin inhibition; Vero cells, Shiga toxin protein synthesis inhibition reporter; inhibition, % at 38.7 µM; 9.2% of 290,000 active; AID 2315; in the data active means inhibition mostly above about 28%, no sharp cut-off; inactive means mostly below about 43%; further: 0% is about no effect
NS1 function inh: inhibitors of influenza NS1 protein function; Potency, µM (doses to about 46.1 µM), for the others: at the top dose activity, positive = more growth; 0.4% of 270,000 active; AID 2326; calls by dose curve; further: potency means the concentration at half of the fitted maximal effect; actives are rising curves; nearly all actives have a fitted effect of over 50% in size
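Recovery from NS1-induced slow growth read by OD600 in budding yeast switched to galactose assay medium (pH 6.0, -URA) at 1:100 dilution. Compound 23 nl per well; the matching strain lacking NS1 serves as control.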
Starred values were filed as active, the others as inactive; ? = inconclusive; / = no result shown; [ ] = dose if it differs, or a comment. Most compounds without a hit are left out; they make up all but 14% or so of the library. Unless noted, the call rests on the fitted dose curve; in most records, active means well fitted curve in the direction sought with a large enough effect; inconclusive means small, poorly fitted or top-dose-only effect, or another doubt; inactive means no such curve, though single readings can be large; an effect the other way counts as inactive or inconclusive.

SMILES	CHX counter	LmPK inh	FBPA Giardia inh	Shiga toxin inh	NS1 function inh
Cc1c(/C=N\NC(=O)c2c[nH]c3ccccc23)cnn1C	15.4*	0.5%	1.6%	46.3*	/
COc1ccc2oc(=O)c(N3C(=O)c4ccccc4C3=O)cc2c1	-3.0	6.2%	-1.3%	15.2	5.7%
COCCN(Cc1ccc(F)cc1)C(=O)c1cc2ccccc2oc1=O	13.5	-1.3%	16.7%	15.8	19.2%
S=C(Nc1ccc(Cl)cc1Cl)NC1CCCCC1	-0.5	0.5%	-17.8%	-2.4	3.3%
CCN(CC)CCC(c1ccc(N(C)C)cc1)c1c(OC)cc(OC)c2c1OC(=O)CC2c1ccc(N(C)C)cc1 (centres undefined)	-3.2	/	-2.2%	27.2	/
CCOC(=O)c1c(C)[nH]c(C2=NNC(=Nc3ccccc3OC)SC2)c1C	49.4*	-1.0%	0.5%	41.7*	?
Cc1ccc2c(c1)COc1c3ccc(C(=O)N[C@@H](C)CO)cc3nn1-2	42.1*	-6.0%	-1.6%	52.9*	-1.6%
COc1cc(/C=N/Nc2nc(C)nc3c2cnn3-c2ccccc2)ccc1O	-2.4	0.5%	-4.5%	-1.8	-4.1%
COc1ccccc1-c1noc(-c2ccccc2C(=O)NCc2ccco2)n1	14.0*	0.7%	0.5%	30.5	2.1%
COc1ccc(CCC(=O)N2CCCC(Nc3ccc(C)c(C)c3)C2)cc1OC (centres undefined)	23.0*	-3.2%	-2.8%	-7.0	0.3%
CCOc1ccccc1OCCn1nnc2ccccc21	8.4	0.7%	-5.2%	22.2	0.5%
CN(Cc1ccco1)c1ccnc(-c2cccc(C#N)c2)n1	/	/	-7.8%	/	/
CCCn1cnc2c(cnn2-c2ccc(F)cc2)c1=O	43.3*	-2.3%	4.2%	70.5*	-1.3%
Nc1nc2ccccc2n1C(=O)CCc1ccccc1	46.3*	5.0%	-0.5%	95.2*	-1.2%
CCc1ccc(Nc2n[n+](C)c(-c3ccncc3)s2)cc1	9.9	-5.3%	?	11.0	-66.1%
CCN(CC)c1ccc(/C=N/NC(=O)c2ccc3nc[nH]c3c2)cc1	-2.3	5.1%	-0.5%	11.0	1.2%
CC(NC(=O)c1cc(COc2ccc3ncccc3c2)on1)c1ccc(F)cc1 (centres undefined)	5.1	4.6%	-9.0%	7.1	-1.7%
CC(C)N(C(=O)COC(=O)c1cccc(C(=O)OCC(=O)N(C(C)C)C(C)C)n1)C(C)C	1.5	-0.2%	0.0%	-9.0	/
COc1ccc(N2C(=O)NC(NC(=O)C(C)(C)C)(C(F)(F)F)C2=O)cc1 (centres undefined)	-4.3	1.1%	5.5%	-9.2	1.8%
Cc1ccc(CSc2nc3ccsc3c(=O)n2Cc2ccccn2)cc1	-4.4	1.9%	0.1%	-5.2	14.4%
COC(=O)c1ccccc1NC(=S)NC(=O)c1ccc(C)cc1	6.6	-0.5%	-2.8%	24.4	-15.7%
CC(=O)Nc1cc2nc(C)n(Cc3ccccc3[N+](=O)[O-])c2nc1C	-1.3	-4.8%	3.4%	-4.2	11.1%
Cc1ccc(-c2nc3cc(Cl)ccc3o2)cc1	45.9*	?	9.9%	122.6*	6.8%
O=C(O)C/C(=C\c1ccc2c(c1)OCO2)c1nc2ccccc2s1	32.1*	-2.3%	/	69.0*	-59.1%
CC(=O)Nc1sc(N/N=C\c2ccccc2Cl)nc1-c1cccs1	73.1*	-1.5%	-2.7%	81.6*	4.6%
SMILES	CHX counter	LmPK inh	FBPA Giardia inh	Shiga toxin inh	NS1 function inh
O=C(Cn1nnc2c(cnn2-c2ccc(F)cc2)c1=O)OC1CCCCC1	27.5*	4.7%	2.6%	64.2	-6.3%
CCOc1ccc(N/C=C/C(=O)c2ccc(OC)cc2)c([N+](=O)[O-])c1	39.4*	-0.3%	-0.4%	131.7*	14.9%
OCc1cccc(Cl)c1Cl	-5.5	/	-6.8%	10.3	/
O=C(O)C(Oc1ccc2ccc(=O)oc2c1)c1ccccc1 (centres undefined)	/	/	1.4%	/	/
Cc1[nH]n(-c2ccccc2)c(=O)c1C=NC1CCCCCC1	20.0*	1.4%	-1.0%	38.7	-3.1%
COc1ccccc1NC(=O)NCCc1ccccc1	9.3	2.7%	/	-0.6	20.4%
COC1=C/C(=C/c2c(N)n3c(nc2=O)sc2cc(S(C)(=O)=O)ccc23)C=CC1=O	9.2	0.2%	-19.9%	23.4	10.1%
O=C(c1ccc(-c2cccc(Cl)c2Cl)o1)N1CCOCC1	37.2*	-17.9%	0.7%	133.1*	-5.4%
O=C1C(=O)N(CCN2CCOCC2)C(c2ccccn2)/C1=C(/O)c1ccccc1 (centres undefined)	29.6*	1.3%	?	109.4*	5.3%
CN(C)c1ccc(N=Nc2ccccc2C(=O)OCC(=O)N2CCCCCC2)cc1	27.7*	1.5%	0.0%	55.8*	-18.7%
